Screens (PubChem)
D1 antag: Antagonist of Human D 1 Dopamine Receptor: qHTS. D(1A) dopamine receptor (Homo sapiens), P21728. HEK293 TREx D1 cells, calcium flux, dopamine EC80; active compounds read low. activity change, negative = inhibition, % at 10 µM. 360,000 compounds, 3.2% hits. AID 504652, 2011; in the data active = activity change below about -30%; note: % is set by controls: 0 for no effect and ±100 for the full control effect
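HEK293 T-REx cells expressing inducible, force-coupled D1 receptor; no-wash Ca dye, 30–90 min RT. Cmpd → 180 s read at 1 Hz → EC80 DA → 180 s read.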
D1 PAM: Potentiators of Human D1 Dopamine Receptor: qHTS. AID 504651, 2011. 360,000 compounds, 0.036% hits. HEK293 TREx D1 cells, calcium flux, dopamine EC20 potentiation. potentiation, % at 10 µM. D(1A) dopamine receptor (Homo sapiens), P21728; in the data active = potentiation above about 30%; note: 0% is about no effect
Eya2 phos inh: qHTS Assay for Inhibitors of the Phosphatase Activity of Eya2. Protein phosphatase EYA2 (Homo sapiens), O00167. recombinant Eya2, OMFP fluorescence dephosphorylation (OMFP is methylfluorescein phosphate). Potency, µM (series often up to 76.9 µM), for inactives: at the highest dose activity, negative = inhibition, most hits filed as inhibitors. 330,000 compounds, 0.006% hits. AID 488837, 2010; note: potency is the fitted concentration of half-maximal effect; % is set by controls: 0 for no effect and ±100 for the full control effect
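Eya2 (0.2 uM) preincubated 10 min at ambient with compound, then OMFP substrate added at 50 uM; 10 min reaction in 50 mM HEPES pH 7.5, 50 mM NaCl, 5 uM MgCl2, 0.05% BSA, 1 mM DTT. Fluorescence read at Ex 485/Em 525 nm.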
D1 agonist: Allosteric Agonists of the Human D1 Dopamine Receptor: qHTS. activation, % at 2 µM. D(1A) dopamine receptor (Homo sapiens), P21728. 360,000 compounds, 1% hits. HEK293 T-REx D1 cells, calcium flux, agonist mode; in the data active = activation above about 30%; note: 0% is about no effect
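Agonism was scored from calcium flux recorded over 180 s (1 read/s) after pintool compound addition, following a 10-cycle baseline. Cells were inducible force-coupled HEK293 TREx D1, plated overnight at 30 C and loaded with no-wash calcium dye.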
GALK inh: qHTS Assay for Inhibitors of Human Galactokinase (GALK) | P51570 | Purified GALK, Kinase-Glo residual ATP luminescence | Potency, µM (highest dose often 57.5 µM), for the others: at the top dose activity change, negative = inhibition, actives largely listed as inhibitors | 270,000 compounds, 0.007% hits | AID 1868, 2009; note: potency is the fitted concentration of half-maximal effect; % is set by controls: 0 for no effect and ±100 for the full control effect
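Quantitative HTS: GALK 5 nM, ATP 35 uM, galactose 100 uM, 1 h room temperature, then luciferase-based ATP detection.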
USP2a block: qHTS Assay for Inhibitors of Ubiquitin-specific Protease USP2a Using CHOP2 as the Reporter. Ubiquitin carboxyl-terminal hydrolase 2 (Homo sapiens), O75604. 330,000 compounds, 0.01% hits. AID 463254, 2010. Potency, µM (top dose mostly 38.3 µM), for the others: top-dose activity change, negative = inhibition, most hits filed as inhibitors. USP2 core, Ub-CHOP2 coupled fluorogenic reporter, 485/531;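 note: potency is the fitted concentration of half-maximal effect; plate controls were DMSO wells for no effect and full inhibition by NEM control for full effect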
Target sequence (O75604 whole entry, looked up): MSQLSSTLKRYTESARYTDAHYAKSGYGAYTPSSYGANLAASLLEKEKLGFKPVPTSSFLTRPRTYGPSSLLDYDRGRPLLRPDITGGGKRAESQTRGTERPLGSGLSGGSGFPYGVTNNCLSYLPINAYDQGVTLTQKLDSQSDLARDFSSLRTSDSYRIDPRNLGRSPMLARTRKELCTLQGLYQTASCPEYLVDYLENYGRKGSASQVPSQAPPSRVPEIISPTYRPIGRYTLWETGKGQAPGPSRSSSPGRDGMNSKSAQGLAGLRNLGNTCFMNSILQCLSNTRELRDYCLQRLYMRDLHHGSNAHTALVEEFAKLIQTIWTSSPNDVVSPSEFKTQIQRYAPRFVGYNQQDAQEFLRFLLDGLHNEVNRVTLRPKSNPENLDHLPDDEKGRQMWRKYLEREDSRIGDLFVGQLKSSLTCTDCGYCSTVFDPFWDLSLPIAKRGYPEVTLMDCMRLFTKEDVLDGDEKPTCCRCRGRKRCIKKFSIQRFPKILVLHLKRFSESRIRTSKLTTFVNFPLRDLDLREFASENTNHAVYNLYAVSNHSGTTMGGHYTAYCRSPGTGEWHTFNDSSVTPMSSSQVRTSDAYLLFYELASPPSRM
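Cell-free coupled assay: 10nM USP2 core preincubated 30min RT with compound in Tris-HCl pH 8.0/CaCl2/CHAPS buffer, then 25nM Ub-CHOP2 and 25nM reporter substrate; fluorescence (Ex 485/Em 531) read after 60min RT, normalized to NEM inhibition, concentration-response curves fitted.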
Active calls of the source: *; . = not tested or not shown; ! = a repeat was not active; [ ] = remark or other dose. In the library only some 3.9% were active in any assay of this set; here they are far more common. Unless noted, calls come from the whole dose curve; as a rule, active = well fitted inhibition curve with a large enough effect; inconclusive = small, poorly fitted or top-dose-only effect, or effect the other way; inactive = flat fitted curve, though single readings scatter.

SMILES	D1 antag	D1 PAM	Eya2 phos inh	D1 agonist	GALK inh	USP2a block
C=C(C)Cn1c(NCCOC)nc2c1c(=O)[nH]c(=O)n2C	-40*	4	-8%	-1	0%	-1%
O=C(CCCc1ccccc1)Nc1ccccc1[N+](=O)[O-]	-3	3	0%	1	.	-1%
Cn1nnnc1SCC(=O)N1CCN(C(=O)c2ccco2)CC1	-38*	-2	-8%	7	0%	5%
O=C(CN1CCN(Cc2ccc(F)cc2Cl)S1(=O)=O)Nc1ccc(F)cc1	-20	-3	.	48*	.	.
CCOC(=O)CCn1nc(-c2ccc(C)cc2)c2ccccc2c1=O	-49*!	-10	-2%	1	5%	4%
Cc1ccc(C)c(OCC(=O)Nc2ccc(N3CCOCC3)cc2)c1	0	-2	0%	6	-1%	-1%
Cc1cc(C)c(C#N)c(SCCN2CCOCC2)n1	-31*	-3	10%	0	6%	3%
CN(C(=O)CSc1nnc(-c2ccccc2)n1C)C1CCS(=O)(=O)C1 (stereo not drawn)	-10	-1	0%	6	-1%	0%
Cc1ccccc1OCC(O)CN1CCN(CC(O)COc2ccccc2C)C(C)C1 (stereo not drawn)	-40*	-12	8%	7	3%	1%
NC(=O)c1ccc(-n2nnnc2SCC(=O)Nc2ccccc2)cc1	-13	-2	-2%	2	-7%	-1%
CCCCc1nc2ccccc2c(N)c1CCC (tested in a mixture with another compound)	-47*	-5	-8%	50*	-1%	2%
O=C(CSc1nnnn1-c1ccccc1)Nc1ccc(N2CCOCC2)c(Cl)c1	-14	-6	.	1	1%	.
CC(=O)N1CCc2c(sc3c2c(=O)n(CCc2ccccc2)c(=O)n3CC(=O)Nc2ccc(C)c(F)c2)C1	7	2	.	3	.	.
NC(N)=Nc1cc2ccccc2c2ccccc12	-70*	-8	1%	0	0%	0%
CCn1cc(S(=O)(=O)c2cccc(C)c2)c(=O)c2cc(F)c(N3CCCCC3C)cc21 (stereo not drawn)	15	6	.	2	.	.
O=C(NCc1cccnc1)NC1(C(F)(F)F)Oc2ccccc2O1	-42*	1	14%	-1	-1%	3%
CCCc1c(C(=O)N/N=C/c2cccs2)nnn1-c1nonc1N	10	5	-2%	31*	-2%	2%
COC(=O)c1c(-c2ccc(OC)c(OC)c2)csc1N	-34*	-7	8%	1	-5%	-7%
COC(=O)C1CCN(CC(=O)N(C)c2c(N)n(Cc3ccccc3)c(=O)[nH]c2=O)CC1	-36*	-5	-4%	0	.	2%
COc1ccccc1CCNCc1ccc(OC)c(OCc2ccccc2)c1	-58*	-12	-31%	62*	0%	4%
CCn1c2ccccc2c2cc(NC(=O)c3ccc(Br)o3)ccc21	-12	0	15%	6	0%	3%
CCc1ccc(/C=C2\SC(=S)N(CCC(=O)NCCCN3CCOCC3)C2=O)cc1	-37*	-14	12%	17	4%	-1%
CCOC(=O)c1cc(-c2ccccc2)n(CCC(=O)Nc2nc3c(C)cccc3s2)c1C	-3	-1	.	2	.	.
O=C(NCCCc1nc2ccccc2n1Cc1ccc(Cl)cc1Cl)c1ccco1	-13	-3	.	2	.	.
Cc1cc(C)nc(NCCC(=O)O)n1	-58*	-8	-8%	9	8%	2%
SMILES	D1 antag	D1 PAM	Eya2 phos inh	D1 agonist	GALK inh	USP2a block
Cc1nc2n(c(=O)c1CCN1CCC(c3noc4cc(F)ccc34)CC1)CCCC2O (stereo not drawn)	.	.	8%	.	.	.
COc1cccc(NS(=O)(=O)c2c(C)n(C)c(=O)n(C)c2=O)c1	47	0	-3%	16	-2%	3%
Clc1ccc2oc(-c3ccccc3)nc2c1	-1	2	-1%	3	-2%	2%
COc1ccccc1NC(=O)Nc1cc(NC(=O)Nc2ccccc2OC)c(C)nc1C	-93*	-8	-1%	1	-4%	3%
O=S(=O)(c1ccc(F)c(F)c1F)N1CCN(C(=S)NC2CC3CCC2C3)CC1 (stereo not drawn)	-30*	-9	1%	4	15%	2%
O=C(N/N=C/C(Br)=C\c1ccccc1)c1n[nH]c2c1CCC2	7	-2	-8%	1	0%	0%
COc1cc(NC(=O)c2cccc3c2C(=O)N(C2CCCCC2)C3)cc(OC)c1OC	-78*!	1	-7%	-1	1%	-9%
O=C(c1cccc(OC2CCN(Cc3ccc(F)cc3Cl)CC2)c1)N1CCCC1	-33*	-7	-5%	6	6%	1%
O=S(=O)(NCCc1csc2nc(-c3ccc(F)cc3)nn12)c1ccc(Br)cc1	.	-3	.	7	.	.
CC(C)NC(=O)c1cnc(N2CCN(c3ccccn3)CC2)c2ccccc12	-19	-2	0%	7	1%	-5%
CSC1=C(C#N)C(c2ccccc2Cl)C2=C(N1)c1ccccc1C2=O (stereo not drawn)	-42*	-7	12%	-1	.	4%
CCOC(=O)c1c(N2C(=O)Nc3ccccc3N2O)n[nH]c1-c1cccc(Cl)c1	-1	-6	7%	-2	-1%	-10%
CCc1ccc(NC(=O)CSc2nc(C)c(C(=O)Nc3ccccc3)c(-c3ccc(OC)c(OC)c3)c2C#N)cc1	-5	4	.	5	.	.
CCCC(=O)N(C1CC(C)C(C#N)(C#N)C1(C#N)C#N)N(C)C (stereo not drawn)	-36*	-15	2%	6	1%	4%
COc1cc(/C=C(\C#N)C(=O)Nc2ccccc2)ccc1OCCN1CCOCC1	-22	-7	-7%	1	2%	1%
CCCCSCCCNC(=O)CN1C(=O)COc2ccc(S(=O)(=O)N3CCC(C)CC3)cc21	-4	-3	.	8	.	.
CCOc1ccccc1N1CCN(C(=O)/C=C/c2cccc([N+](=O)[O-])c2)CC1	4	-1	-14%	1	1%	2%
COc1ccc(N(C(=O)CNC(=O)c2cccs2)C(C(=O)NCC2CCCO2)c2ccccc2)cc1OC (stereo not drawn)	-55*	-4	-4%	2	7%	-1%
CSc1cccc(CN2CCC(CO)(Cc3cccc(C(F)(F)F)c3)CC2)c1	13	-1	-14%	41*	2%	-11%
COc1ccc(C(=O)C2CCCN(Cc3ccc(NC(C)=O)cc3)C2)cc1OC (stereo not drawn)	-33*	-6	-1%	-2	-3%	2%
